Counter-ions that a name gives are not always drawn.
Test system: Pseudogymnoascus destructans 20631-21
Experiment: growth activity index (DuctApe, 0 = no growth, 9 = maximal growth) (index 0-9); higher = more fungal growth (less inhibition), active = 0 or less; extreme values may be limits of the assay
Conditions: temperature: 13 °C, YPD
[1] = concentration level (1-4, increasing; Biolog proprietary): 1
[2] = concentration level (1-4, increasing; Biolog proprietary): 2
[3] = concentration level (1-4, increasing; Biolog proprietary): 3
[4] = concentration level (1-4, increasing; Biolog proprietary): 4

Measured: growth activity index
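Further: biolog Phenotype Microarray plates PM21–25, OD595 followed daily over 11 days, growth curves converted to index, mean of two independent experiments.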

O.O=S(=O)([O-])[O-].O=S(=O)([O-])[O-].O=S(=O)([O-])[O-].[Al+3].[Al+3] [Aluminum sulfate] (Biolog plate: PM24)
inactive: [1] 2 | [2] 4 | [3] 6 | [4] 7

OB(O)O [Boric acid] (Biolog plate: PM22)
inactive: [1] 5.33 | [2] 0.333
active: [3] 0 | [4] 0

O=C([O-])c1ccccc1O.[Na+] [Sodium Salicylate] (Biolog plate: PM25)
inactive: [1] 4.67 | [2] 3.33 | [3] 4 | [4] 4

O=C(O)CN(CCOCCOCCN(CC(=O)O)CC(=O)O)CC(=O)O (Biolog plate: PM24)
inactive: [1] 4.33 | [2] 4.33 | [3] 4 | [4] 4

On1ccccc1=S [1-Hydroxypyridine-2-thione (pyrithione)] (Biolog plate: PM21)
inactive: [1] 5.25 | [2] 4 | [3] 4.25 | [4] 2.25

[Na+].[O]=[V](=[O])[O-] [Sodium metavanadate] (Biolog plate: PM22)
inactive: [1] 5 | [2] 4.33 | [3] 5 | [4] 3.67

O=C(O)/C=C/c1ccccc1 [Cinnamic acid] (Biolog plate: PM25)
inactive: [1] 5 | [2] 4.67 | [3] 5 | [4] 5

COc1ccc2cc3[n+](cc2c1OC)CCc1cc2c(cc1-3)OCO2 [Berberine Chloride] (Biolog plate: PM24)
inactive: [1] 4 | [2] 4.67 | [3] 0.333 | [4] 0.667

N=C(N)c1ccccc1 [Benzamidine] (Biolog plate: PM22)
inactive: [1] 4
active: [2] 0 | [3] 0 | [4] 0

Cc1cc(N)c2ccccc2[n+]1CCCCCCCCCC[n+]1c(C)cc(N)c2ccccc21 [Dequalinium chloride] (Biolog plate: PM23)
inactive: [1] 4 | [2] 4.67 | [3] 2 | [4] 1

C[C@H]1c2cccc(O)c2C(=O)C2=C(O)[C@]3(O)C(=O)C(C(N)=O)=C(O)[C@@H](N(C)C)[C@@H]3[C@@H](O)[C@@H]21 [Doxycycline] (Biolog plate: PM23)
inactive: [1] 4.67 | [2] 5 | [3] 5.33 | [4] 6

[Cl][Co][Cl] [Cobalt (II) chloride] (Biolog plate: PM23)
inactive: [1] 3.33 | [2] 4 | [3] 4.33 | [4] 1

NC(=O)NO [Hydroxyurea] (Biolog plate: PM25)
inactive: [1] 1 | [2] 0.333
active: [3] 0 | [4] 0

C[C@@H]1[C@H](O)[C@@H](C)/C=C/C=C/C=C/C=C/C=C/C=C/C=C/[C@H](O[C@@H]2O[C@H](C)[C@@H](O)[C@H](N)[C@@H]2O)C[C@@H]2O[C@](O)(C[C@@H](O)C[C@@H](O)[C@H](O)CC[C@@H](O)C[C@@H](O)CC(=O)O[C@H]1C)C[C@H](O)[C@H]2C(=O)O [Amphotericin B] (Biolog plate: PM24)
active: [1] 0 | [3] 0 | [4] 0
inactive: [2] 1.33

O=C(O)/C=C/C(=O)O [Fumaric acid] (Biolog plate: PM25)
inactive: [1] 4.33 | [2] 4 | [3] 4 | [4] 4

NC[C@H]1O[C@H](O[C@H]2[C@H](O)[C@@H](O[C@H]3O[C@H](CO)[C@@H](O)[C@H](N)[C@H]3O)[C@H](N)C[C@@H]2N)[C@H](N)C[C@@H]1O [Tobramycin] (Biolog plate: PM25)
inactive: [1] 5 | [2] 5 | [3] 5 | [4] 1

NC(CO)C(=O)NO (racemic) [DL-Serine hydroxamate] (Biolog plate: PM22)
active: [3] 0 | [4] 0
inactive: [1] 4.33 | [2] 4

OCC1OC(O)CC(O)C1O [2-Deoxy-D-glucose] (Biolog plate: PM23)
inactive: [1] 4.67 | [2] 5 | [3] 5 | [4] 4.33

CN(C)CCC=C1c2ccccc2CCc2ccccc21 [Amitriptyline] (Biolog plate: PM25)
inactive: [3] 2.67 | [4] 6.33
active: [1] 0 | [2] 0

O=C(O)CCC(=O)O [Succinic acid] (Biolog plate: PM25)
inactive: [1] 3.33 | [2] 3.33 | [3] 3.67 | [4] 3

NNC(=O)c1ccncc1 [Isoniazid] (Biolog plate: PM24)
inactive: [1] 5 | [2] 5 | [3] 4 | [4] 0.333

O=C(O)CN(CCN(CC(=O)O)CC(=O)O)CC(=O)O (Biolog plate: PM21)
inactive: [1] 5 | [2] 5 | [3] 5 | [4] 5

CC(CN1c2ccccc2Sc2ccccc21)N(C)C (stereo unspecified) [Promethazine] (Biolog plate: PM21)
inactive: [1] 4.75 | [3] 1 | [4] 6
active: [2] 0

O.O.O.O.O.O.[Cl-].[Cl-].[Mg+2] [Magnesium chloride] (Biolog plate: PM21)
inactive: [1] 4 | [2] 4 | [3] 4 | [4] 2.25

[Cl][Pd][Cl] [Palladium(II) Chloride] (Biolog plate: PM25)
inactive: [1] 4.33 | [2] 4 | [3] 4.67 | [4] 5

CC(C)Cc1ccc(C(C)C(=O)O)cc1 (stereo unspecified) [Ibuprofen] (Biolog plate: PM25)
inactive: [1] 4.33 | [2] 4.67 | [3] 4 | [4] 5

N[C@H](CO)C(=O)O [D-Serine] (Biolog plate: PM22)
inactive: [1] 5 | [2] 4.67 | [3] 4 | [4] 4

CN1CCN(CCCN2c3ccccc3Sc3ccc(C(F)(F)F)cc32)CC1 [Trifluoperazine] (Biolog plate: PM21)
inactive: [2] 0.25 | [3] 3.5 | [4] 6.25
active: [1] 0

CCCCCCCCCCCC[N+](C)(C)C [Dodecyltrimethyl ammonium bromide] (Biolog plate: PM21)
inactive: [1] 4.25 | [4] 1
active: [2] 0 | [3] 0

[F-].[Na+] [Sodium Fluoride] (Biolog plate: PM24)
inactive: [1] 4.33 | [2] 4.67 | [3] 5.33 | [4] 4.67

CN(C)C(=O)/N=N/C(=O)N(C)C [Diamide] (Biolog plate: PM21)
active: [3] 0 | [4] 0
inactive: [1] 5.75 | [2] 5

NC(N)=NCCC[C@H](N)C(=O)NO [L-Arginine hydroxamate] (Biolog plate: PM22)
inactive: [1] 5.67 | [2] 5 | [3] 3.33 | [4] 0.667

O=c1cn[nH]c(=O)[nH]1 [6-Azauracil] (Biolog plate: PM24)
inactive: [1] 4.67 | [2] 4 | [3] 4.67 | [4] 2.67

CN[C@@H]1[C@@H](O[C@H]2O[C@H](CO)[C@@H](N)[C@H](O)[C@H]2O)OC2C[C@@H](N)[C@@H](O[C@H]3[C@H](O)[C@@H](O)[C@H](N)C[C@@H]3N)OC2[C@@H]1O (stereo partly specified) [Apramycin] (Biolog plate: PM24)
inactive: [1] 5 | [2] 4.33 | [3] 7.67 | [4] 4.33

CO/N=C(\C(=O)N[C@@H]1C(=O)N2C(C(=O)O)=C(CSc3nc(=O)c(O)nn3C)CS[C@H]12)c1csc(N)n1 [Ceftriaxone] (Biolog plate: PM22)
active: [2] 0 | [3] 0 | [4] 0
inactive: [1] 2

N=C(N)c1ccc(OCCCCCOc2ccc(C(=N)N)cc2)cc1 [Pentamidine Isethionate] (Biolog plate: PM24)
inactive: [1] 0.333 | [2] 5.33 | [3] 8 | [4] 8

c1ccc(-c2ccccn2)nc1 [2,2`-Dipyridyl] (Biolog plate: PM21)
inactive: [1] 5 | [2] 5 | [3] 5.25 | [4] 5.25

Cn1c(=O)c2c(ncn2C)n(C)c1=O [Caffeine] (Biolog plate: PM22)
inactive: [1] 5 | [2] 4
active: [3] 0 | [4] 0

O=C(O)CN(CC(=O)O)c1ccccc1OCCOc1ccccc1N(CC(=O)O)CC(=O)O (Biolog plate: PM22)
inactive: [1] 4.67 | [2] 1.67 | [3] 1.33 | [4] 0.667

O=P(O)(O)OP(=O)(O)O [Sodium pyrophosphate] (Biolog plate: PM24)
inactive: [1] 5.67 | [2] 4.67 | [3] 4.67 | [4] 4

O=C(O)CC(O)C(=O)O (stereo unspecified) [Malic acid] (Biolog plate: PM25)
inactive: [1] 4 | [2] 5 | [3] 2.67 | [4] 1.33

CCCCCCCCCCCCCCCCOP(=O)([O-])OCC[N+](C)(C)C [Miltefosine] (Biolog plate: PM22)
inactive: [1] 5 | [2] 3
active: [3] 0 | [4] 0

NCC(=O)O [Glycine hydrochloride] (Biolog plate: PM23)
inactive: [1] 5 | [2] 4 | [3] 2 | [4] 2

[Cl][Cu][Cl] [Cupric chloride] (Biolog plate: PM23)
inactive: [1] 4.33 | [2] 5.33 | [3] 6 | [4] 6

From the supplement of paper PMC6124720
